Bioassay records from PubChem.
A selection: hits, their analogues and other compounds. The true share with any hit is near 2%.
PolyA inhibitor: polyadenylation inhibitors in yeast reporter cells, primary screen, luminescence, S. cerevisiae. S. cerevisiae SKY197-pL101 polyadenylation reporter, beta-gal luminescence; efflux-impaired pdr1/pdr3 knockout yeast; score 100 = 6 SD above DMSO. activity score, % at 12 µM. 0.02% of 300,000 active;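 active means lowest replicate activity score at least 50, where 100 means six control SD above control mean; inconclusive means lowest score under 50 but half or more replicates reach 50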;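 further: yeast exposed to compound for 9 h at 30 °C; higher score means more reporter readthrough which indicates perturbed polyadenylation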
SKKanGAS inh: S. pyogenes SKKanGAS growth inhibitors in kanamycin, primary screen, streptokinase expression inhibitor project, SKKanGAS strain, BacTiter-Glo luminescence; 1.3% of 300,000 active; 6 h; inhibition, % at 7.5 µM;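 active means mean replicate score, as percent of positive control median, at least 50; inconclusive means mean below 50 but one replicate at or above 50; inactive means mean and every replicate below 50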;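 further: strain carries kanamycin resistance gene driven by streptokinase promoter and grows in 40 µg/ml kanamycin; loss of luminescence reflects streptokinase promoter inhibition or plain growth inhibition; 0% = median of DMSO wells and 100% = positive control at its reference dose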
Calb FLC: C. albicans growth inhibition with fluconazole, primary screen, CaCi-2 strain, Alamar Blue fluorescence; C. albicans CaCi-2 (fluconazole-resistant clinical isolate) + fluconazole, 48 h; growth inhibition, % (test concentration not listed); 0.57% of 300,000 active; AID 1979, 2009;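 active means growth inhibition above about 58% in most replicates, limit read from the data, passing the limit was not always enough; inconclusive means exactly half the replicates above a set limit; inactive means most replicates below a set limit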;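 further: all wells also contain fluconazole at 8 µg/ml as a sub-toxic cotreatment; 0% = median of DMSO wells and 100% = median of geldanamycin control wells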
Platelet DG rel: inhibitors of platelet dense granule secretion, primary screen, cell-based, MLPCN, human platelets. human platelet-rich plasma, SFLLRN dense granule ATP release, luminescence. inhibition, %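 (compounds screened at 7.5 µM in platelet-rich plasma)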. 0.22% of 300,000 active. AID 1663, 2009;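 active means mean replicate score, as percent of positive control, at or above 50; inconclusive means mean below 50 but at least one replicate at or above 50; inactive means mean and every replicate below 50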
CR mimetic SO: reduction of superoxide in aged yeast, primary screen, HTS; superoxide response (% of plate mean), % at 10 µM; 0.18% of 330,000 active; AID 2690, 2010; S. cerevisiae aged cells, superoxide DHE fluorescence; active compounds read low;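 active means superoxide response under a set limit, about three screen SD below normal, cut at about 65% in these data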;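 further: yeast aged for seven days with compound at 30 °C before DHE staining; 100% = average MFI of all compound-treated wells on the plate with controls excluded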
Active calls of the source: *; ? = inconclusive; . = no result shown.

SMILES	PolyA inhibitor	SKKanGAS inh	Calb FLC	Platelet DG rel	CR mimetic SO
Cc1ccccc1C(=O)O/N=C/c1c(N2CCOCC2)n(C)c2ccccc12	-24	6	107*	2	92
CCCN(CC(=O)Nc1cc(Cl)cc(Cl)c1)CC(=O)Nc1ccc(F)c(F)c1F	2	82*	1	7	100
Cc1cc(Nc2cccc(Cl)c2Cl)n2ncnc2n1	-3	14	116*	-3	102
CC(C)CC(=O)Nc1ccc(C(=O)COC(=O)C2CC(=O)N(Cc3ccccc3)C2)cc1 (stereo unspecified)	.	.	.	.	93
CCOc1ccccc1OCCCC(=O)NNC(=O)c1nn(C)c(=O)c2ccccc12	.	.	.	.	105
Cc1[nH]n(C(N)=S)c(=O)c1N=Nc1cccc([N+](=O)[O-])c1C	-1	6	-15	16	102
O=[N+]([O-])c1ccc(S(=O)(=O)Nc2ccc(-c3csc(-c4ccccc4)n3)cc2)cc1	14	66*	42	-2	102
Cc1ccc(NC(=S)NNC(=O)CSc2nc3ccccc3c(=O)n2-c2ccc(C)cc2)cc1	3	11	-1	14	98
Cc1ccc2nc(Nc3nc(C)cc(-c4ccccc4)n3)[nH]c(=O)c2c1	1	86*	9	12	108
Cc1ccccc1NC(=O)CON=C(N)c1ccccc1	.	.	.	.	84
COc1ccc(/C=N/N(C)c2cc(=O)n(C)c(=O)[nH]2)cc1OC	4	1	8	74*	109
CCCCCCCCCCOC(=O)Cn1c(COc2cccc(C)c2)[n+](C)c2ccccc21	-7	101*	49	-2	112
CN(C)c1nc(Nc2ccc(F)cc2)nc(Oc2ccc(F)cc2)n1	-6	16	3	0	95
O=C(N/N=C/c1ccc(O)c(O)c1)NC12CC3CC(CC(C3)C1)C2	21	-3	-6	1	145
CCOc1ccccc1C(=O)Nc1cc(Cl)ccc1O	13	54*	34	1	99
Cc1ccccc1-c1cc(C(=O)Nc2sc(C(=O)OC(C)C)c(C)c2C#N)c2ccccc2n1	-11	59*	38	-5	104
Cc1c(C(=O)OCC(=O)N2CC(=O)Nc3ccccc32)oc2ccc(Br)cc12	-11	-2	3	-1	106
Cc1ccc(SCC(=O)N(C)CC(=O)Nc2cccc(F)c2)c(C)c1	-8	-9	0	-10	101
CCn1nc(NC(=O)c2ccncc2)c2cc3ccc(C)cc3nc21	16	0	38	0	119
CCn1cc(C2C3=C(CC(C)(C)CC3=O)N(c3ccccc3)C3=C2C(=O)CC(C)(C)C3)c(C)n1	-3	-4	-7	1	124
COc1cc(-c2nc3cc(C)ccn3c2NC2CCCCC2)ccc1-c1ccc(C(C)=O)cc1	19	23	1	7	98
Oc1ccc(/C=C/c2ccc3cccc(O)c3n2)cc1Br	-4	89*	12	13	106
O=C(N/N=C/c1c(O)ccc2ccccc12)c1cccc(C(F)(F)F)c1	0	120*	90*	11	125
CCOc1ccc(-n2cc(-c3ccccc3)c3c(=O)[nH]cnc32)cc1	-7	-6	2	-5	98
CCOc1cccc(/C=C/c2ccc3cccc(O)c3n2)c1O	-6	107*	-4	11	121
COc1ccccc1C(=O)NC(=S)NNC(=O)c1sc2ccccc2c1Cl	27	118*	4	6	82
CCCOc1ccc(C2C(C(=O)c3cc4ccccc4o3)=C(O)C(=O)N2c2cc(C)on2)cc1OC (stereo unspecified)	0	98*	2	1	122
COC(=O)c1cccc(NC(=S)NCc2ccc(Cl)cc2)c1	-15	62*	-46	2	96
CCNC(=S)NNC(=O)c1ccc(OC)cc1	10	0	35	0	94
COc1cc(C(=O)OCC(=O)Nc2nnc(-c3ccccc3)o2)cc(OC)c1OC	10	31	-13	0	98
